Results on 13 compounds are retold here after PubChem BioAssay.

Holding throughout (assay): modulators of BK channel variants, profiling panel, selectivity assay, cell-based, U2OS BacMam, thallium flux, beta subunits (AID 1259406);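 note: initial slope of Thallos dye fluorescence rise after thallium is added; log ratio against the mean of 0.3% DMSO vehicle wells on the same plate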
One assay relates to F380Y. As to conditions: at 30 µM.
A further assay concerns F380Y/beta1. To be noted: at 30 µM.
The test system of a further assay is F380Y/beta2Delta. As to conditions: at 30 µM.
The test system of a further assay is F380Y/beta4. As to conditions: at 30 µM.
Assay [1] concerns the target Calcium-activated potassium channel subunit alpha-1 (Homo sapiens) + Leucine-rich repeat-containing protein 26 (Homo sapiens) (UniProt Q12791+Q2I0M4). To be noted: F380Y/Slo1WT/gamma1, at 30 µM.
The next assay deals with R275C. As to conditions: at 30 µM.
For another assay, the system named is R275C/beta1. To be noted: at 30 µM.
Another assay relates to R275C/beta2Delta. To be noted: at 30 µM.
Another assay deals with R275C/beta4. To be noted: at 30 µM.
A further assay concerns R275C/Slo1WT/beta2. As to conditions: at 30 µM.

A number with no mark means an inactive call. Active and inactive are the calls of the source.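 Rule for the calls: active = thallium flux through the channel raised or lowered by more than 3 SD from vehicle-only wells, actives on both sides; inactive = the rest.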

Chain of Calcium-activated potassium channel subunit alpha-1 (Homo sapiens) + Leucine-rich repeat-containing protein 26 (Homo sapiens) (Q2I0M4 whole entry, looked up, one chain of several): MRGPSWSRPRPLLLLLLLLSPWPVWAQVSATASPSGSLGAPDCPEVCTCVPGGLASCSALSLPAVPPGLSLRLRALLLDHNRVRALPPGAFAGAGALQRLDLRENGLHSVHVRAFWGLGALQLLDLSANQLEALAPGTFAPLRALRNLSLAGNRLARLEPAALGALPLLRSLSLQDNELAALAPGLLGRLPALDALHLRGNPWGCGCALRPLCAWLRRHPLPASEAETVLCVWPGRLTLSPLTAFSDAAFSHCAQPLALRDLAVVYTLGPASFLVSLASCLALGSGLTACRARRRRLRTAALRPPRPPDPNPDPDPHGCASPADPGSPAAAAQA

With `Cc1ccc(S(=O)(=O)NC(=O)Nc2nc(-c3ccc(C)c(Cl)c3)c(C)s2)cc1`, the log fold change Tl+ flux is 0.099 in the assay on F380Y; 0.176 (active) in the assay with F380Y/beta1; 0.0427 in the assay with F380Y/beta2Delta; 0.19 (active) in the assay on F380Y/beta4; 0.156 (active) in assay [1]; 0.265 (active) in the assay on R275C. The log fold change Tl+ flux in the assay on R275C/beta1 is 0.24 (active); with R275C/beta2Delta, 0.0622; with R275C/beta4, 0.211 (active); in the assay with R275C/Slo1WT/beta2, 0.0547.

Consider `O=C1CCC(=O)N1c1ccc(S(=O)(=O)NCCCN2CCN(Cc3ccccc3)CC2)cc1`, for which the log fold change Tl+ flux with F380Y is 0.0288; in the assay on F380Y/beta1, 0.0192; with F380Y/beta2Delta it was -0.00712; in the assay with F380Y/beta4 it was -0.0181; in assay [1] it was 0.0299; with R275C, -0.0386. In addition, the log fold change Tl+ flux was 0.0158 in the assay on R275C/beta1, -0.00414 in the assay with R275C/beta2Delta, -0.00195 in the assay on R275C/beta4 and -0.018 in the assay with R275C/Slo1WT/beta2.

`CCCCCc1c(C)nc(-c2ccccn2)[nH]c1=O`: the log fold change Tl+ flux in the assay on F380Y was -0.0547; with F380Y/beta1 it was -0.0236; in the assay with F380Y/beta2Delta, -0.0415; with F380Y/beta4 it was -0.0388; in assay [1], -0.0142; in the assay with R275C, 0.00744. Moreover, the log fold change Tl+ flux is 0.00404 in the assay on R275C/beta1, 0.0392 in the assay with R275C/beta2Delta, 0.0188 in the assay on R275C/beta4 and -0.0181 with R275C/Slo1WT/beta2.

As for `CS(=O)(=NS(=O)(=O)c1ccc(OC(F)(F)F)cc1)c1ccccc1` (stereo not given), the log fold change Tl+ flux is 0.0244 with F380Y; -0.0162 in the assay with F380Y/beta1; 0.018 with F380Y/beta2Delta; -0.00984 in the assay on F380Y/beta4; 0.0614 in [1]; 0.00979 in the assay with R275C. The log fold change Tl+ flux in the assay on R275C/beta1 is -0.0151; with R275C/beta2Delta, 0.00446; with R275C/beta4 it was 0.0404; in the assay on R275C/Slo1WT/beta2, 0.0068.

With `CCOC(=O)c1cc(CC)sc1NC(=O)C(Cl)(Cl)Cl`, the log fold change Tl+ flux with F380Y is -0.00144; with F380Y/beta1 it was 0.0314; in the assay with F380Y/beta2Delta, -0.028; in the assay on F380Y/beta4, 0.0374; in assay [1] it was 0.0144; in the assay with R275C it was -0.0151. Moreover, the log fold change Tl+ flux was -0.066 in the assay on R275C/beta1, 0.0214 with R275C/beta2Delta, -0.00727 in the assay on R275C/beta4 and -0.00449 in the assay on R275C/Slo1WT/beta2.

In the case of `CC(C)(C)NC(=O)NCCO`, the log fold change Tl+ flux in the assay with F380Y is 0.0116; in the assay with F380Y/beta1 it was -0.0332; with F380Y/beta2Delta, 0.0577; with F380Y/beta4, -0.013; in assay [1] it was -0.0499; in the assay on R275C it was -0.02. Besides, the log fold change Tl+ flux in the assay with R275C/beta1 was 0.0132; in the assay with R275C/beta2Delta it was -0.014; in the assay on R275C/beta4, 0.00214; in the assay on R275C/Slo1WT/beta2 it was -0.03.

Regarding `Cc1ccccc1S(=O)(=O)NCc1ccc(N2CCN(C)CC2)cc1`, the log fold change Tl+ flux is -0.0156 with F380Y; -0.00969 in the assay with F380Y/beta1; 0.0214 in the assay on F380Y/beta2Delta; 0.0231 in the assay with F380Y/beta4; 0.0153 in assay [1]; -0.00175 in the assay with R275C. Also, the log fold change Tl+ flux is 0.0272 in the assay on R275C/beta1, 0.0013 in the assay on R275C/beta2Delta, 0.0244 with R275C/beta4 and -0.0187 in the assay with R275C/Slo1WT/beta2.

Take `Cc1nn(Cc2nnn(CC(=O)NN=Cc3ccc(Cl)cc3)n2)c(C)c1Br`: the log fold change Tl+ flux in the assay on F380Y is 0.0697; with F380Y/beta1 it was 0.0216; in the assay with F380Y/beta2Delta, 0.00259; with F380Y/beta4, -0.0438; in assay [1], 0.0569; with R275C it was 0.0224. Also, the log fold change Tl+ flux in the assay on R275C/beta1 was -0.0427; in the assay on R275C/beta2Delta, -0.045; in the assay on R275C/beta4, 0.011; with R275C/Slo1WT/beta2, 0.0426.

Take `Cc1ccc(C(=O)CC(=CC(=C(C#N)c2ccc([N+](=O)[O-])cc2)c2ccc(C)cc2)c2ccccc2)cc1`: the log fold change Tl+ flux was 0.00161 in the assay on F380Y; 0.0132 in the assay on F380Y/beta1; -0.0182 in the assay on F380Y/beta2Delta; -0.0433 in the assay on F380Y/beta4; -0.0481 in assay [1]; -0.0132 in the assay on R275C. Besides, the log fold change Tl+ flux with R275C/beta1 is -0.025; in the assay on R275C/beta2Delta, -0.0508; in the assay on R275C/beta4, -0.0482; with R275C/Slo1WT/beta2 it was -0.0297.

As for `Cn1c(C(=O)O)ccc1S(=O)(=O)N(Cc1ccccc1)Cc1ccccc1`, the log fold change Tl+ flux is 0.0347 with F380Y; 0.205 (active) with F380Y/beta1; 0.0498 with F380Y/beta2Delta; 0.139 (active) in the assay with F380Y/beta4; 0.000486 in [1]; 0.00591 in the assay with R275C. Also, the log fold change Tl+ flux in the assay with R275C/beta1 was 0.0906; in the assay with R275C/beta2Delta, 0.0893 (active); in the assay on R275C/beta4, 0.11 (active); with R275C/Slo1WT/beta2 it was 0.0146.

As to `CCOC(=O)NN=C(C)C(C)=NNC(=O)OCC`, the log fold change Tl+ flux in the assay with F380Y was -0.0316; in the assay on F380Y/beta1, -0.0656; in the assay on F380Y/beta2Delta it was -0.0255; in the assay with F380Y/beta4 it was -0.0305; in [1], -0.00664; with R275C it was -0.0333. For the same compound, the log fold change Tl+ flux in the assay on R275C/beta1 was -0.0653; in the assay on R275C/beta2Delta it was -0.00622; in the assay with R275C/beta4 it was -0.0094; in the assay on R275C/Slo1WT/beta2 it was 0.0167.

For the compound `Cc1nc(-c2ccccc2)sc1C(=O)NC(=O)c1ccccc1O`, the log fold change Tl+ flux was 0.0264 in the assay with F380Y; 0.0766 with F380Y/beta1; 0.0338 in the assay with F380Y/beta2Delta; 0.00645 in the assay with F380Y/beta4; 0.146 (active) in assay [1]; 0.0501 with R275C. In addition, the log fold change Tl+ flux with R275C/beta1 was 0.0519; in the assay on R275C/beta2Delta, 0.07; in the assay with R275C/beta4 it was 0.078; in the assay on R275C/Slo1WT/beta2, 0.011.

As to `COC(=O)CC1(C(=O)OC)Oc2ccc(Br)cc2C(=O)N1c1cccc(Cl)c1Cl` (stereo not given), the log fold change Tl+ flux with F380Y was -0.195 (active); in the assay on F380Y/beta1 it was 0.188 (active); in the assay with F380Y/beta2Delta it was -0.0998; in the assay with F380Y/beta4, -0.677 (active); in [1], -0.246 (active); in the assay with R275C it was -0.108 (active). In addition, the log fold change Tl+ flux with R275C/beta1 is 0.102; in the assay with R275C/beta2Delta, 0.0176; in the assay on R275C/beta4, -0.204 (active); with R275C/Slo1WT/beta2 it was -0.0135.
